AC50 and outcome data for 40 compounds are collected here from PubChem BioAssay (EPA / NIEHS).

A word on the AC50: it is the concentration at which the activity in the assay is half-maximal.

The source made the active and inactive calls. How the source made its calls: active means hit-call score of the fitted dose curve at least 0.9, where 1 is the maximum; inactive means score below 0.9.

Chain of Cytochrome P450 2C19 (Homo sapiens) (P33261 whole entry, looked up): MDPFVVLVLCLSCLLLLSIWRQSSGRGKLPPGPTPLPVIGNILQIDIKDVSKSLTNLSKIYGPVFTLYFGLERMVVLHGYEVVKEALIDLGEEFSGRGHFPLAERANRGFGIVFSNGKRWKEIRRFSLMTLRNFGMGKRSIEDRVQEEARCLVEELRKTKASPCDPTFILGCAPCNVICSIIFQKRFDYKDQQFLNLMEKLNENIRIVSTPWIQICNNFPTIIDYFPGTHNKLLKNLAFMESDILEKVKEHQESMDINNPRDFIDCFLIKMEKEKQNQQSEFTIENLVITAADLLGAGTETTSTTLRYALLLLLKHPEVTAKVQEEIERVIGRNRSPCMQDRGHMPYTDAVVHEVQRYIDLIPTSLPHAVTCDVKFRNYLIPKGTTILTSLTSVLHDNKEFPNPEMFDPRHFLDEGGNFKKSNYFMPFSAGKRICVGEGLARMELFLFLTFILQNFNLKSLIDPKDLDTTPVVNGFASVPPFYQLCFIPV

Read-out in the assay: Cytochrome P450 2C19 (Homo sapiens) (UniProt P33261)
Description: LTEA_HepaRG_CYP2C19: Life Technologies and Expression Analysis (LTEA) Assay for CYP2C19 using HepaRG (AID 2283482). Conditions: mRNA level, 48 h; actives raise or lower the signal. As for the experimental part:
LTEA_HepaRG is a cell based, multiplexed-readout assay that uses HepaRG, a human liver cell line, with measurements taken at 48 hours after chemical dosing on a 96-well plate.LTEA_HepaRG_CYP2C19 is one of 102 assay component(s) measured in the LTEA HepaRG cell culture assay. It is a marker of NR mediated metabolism.Data from the assay component LTEA_HepaRG_CYP2C19 was analyzed into 1 endpoint. This assay endpoint, LTEA_HepaRG_CYP2C19, was analyzed with bidirectional fitting relative to DMSO as the negative control and baseline of activity. Using a type of inducible reporter, measures of mRNA induction for gain or loss-of-signal activity can be used to understand regulation of transcription factor activity. To generalize the intended target to other relatable targets, this assay endpoint is annotated to the cyp intended target family, where the subfamily is xenobiotic metabolism.
A total of 1060 chemcials from the ToxCast library were tested in eight-point concentration-response experiments. Cell culture and cytotoxicity assays were conducted at Thermo Fisher Scientific's Custom Services facility (Madison, WI). A single lot of human HepaRG cells (Thermo Fisher Scientific, Frederick, MD) was used for the cell culture experiments. 96-well format collagen type I coated plates of human HepaRG cells were prepared using established methods. Briefly, cryopreserved HepaRG cells were thawed, plated at a density of approximately 100,000 cells/well in HepaRG Thaw, Plate, and General Purpose media (HPRG770, Thermo Fisher Scientific), and incubated for 48 hours. 0.5% DMSO was selected as vehicle control to balance the requisite need of DMSO in HepaRG cultures to maintain differentiation (for example, baseline metabolism, proportions of hepatocytes vs. cholangiocytes), while enabling further hepatic receptor pathway activation (for example, PXR and CAR) in response to chemical exposure. 48 hours after plating, the culture medium was replaced with HepaRG Serum-Free Incudtion Media. Cells were exposed to each test chemical in duplicate and maintained in CO2 incubators for another 48 hours. Chemical plates were thawed to room temperature and 200x concentrations of treatment groups were prepared. 8-point conentration-reponse curves were made with the highest exposure at 100 uM, followed by half-log dilutions, all in 0.5% DMSO. Each test plate contained variouse controls, induction positive controls (1mM phenobarbital), cytotoxicity positive controls ([…] aflatoxin B1), vehicle controls (0.5% DMSO), and total lysis controls (0.5% DMSO). Cell morphology images were taken using an Essen IncuCyte FLR automated microscope, with six 96-well plates imaged in about 24 minutes. Images were captured and exported and JPEG files. Spent culture media was transfered to black-well plates for the LDH assay, and remaining media was sorted at -80 C for later use. Cells were treated with RLT buffer and frozen until shipped for gene expression analysis. Total RNA was isolated from the cell suspension in 75 uL of Buffer RLT (Qiagen, Germantown, MD 20874) by Quintiles/Expression Analysis (Durham, NC) using a custom isolation procedure. Total RNA from each plate well was transferred to a preamplification plate. Fluidigm's 96.96 Dynamic ArrayTM (Fluidigm, Amsterdam, the Netherlands) technology was used for gene expression analyses by quantitative reverse transcription polymerase chain reaction (qRT-PCR, performed by Quintiles/Expression Analysis, Durham, NC)89. Standard TaqManTM Assays (Applied Biosystems/ThermoFisher Scientific, Foster City, CA) were used to assess the expression of 93 genes selected based on their selectivity and sensitivity to important hepatic receptors known to be modulated by environmental chemicals; importance in human hepatocyte functionality; and hepatotoxicity. […]
In the case of `CC(Oc1cccc(Cl)c1)C(=O)O` (stereo not given), the AC50 was 7.31 µM (active).

Turning to `CCc1cnc(C2=NC(C)(C(C)C)C(=O)N2)c(C(=O)O)c1` (stereo not given), the result was inactive.

On to `CCOP(=S)(OCC)Oc1ccc2c(C)c(Cl)c(=O)oc2c1`, for which the AC50 was 12.6 µM (active).

With `CCOP(=O)(OCC)Oc1cc(C)nc(C(C)C)n1`, the compound was classed as inactive.

Regarding `CCCCN(CC)c1c([N+](=O)[O-])cc(C(F)(F)F)cc1[N+](=O)[O-]`, the AC50 was 50 µM (active).

Consider `CCCSP(=O)(OCC)Oc1ccc(Br)cc1Cl` (stereo not given), for which the result was inactive.

Take `CCOP(=O)(SC(C)CC)N1CCSC1=O` (stereo not given): the outcome was inactive.

For the compound `CCOC(=O)CC(SP(=O)(OC)OC)C(=O)OCC` (stereo not given), the outcome was inactive.

With `C#CC(C)(C)NC(=O)c1cc(Cl)cc(Cl)c1`, the AC50 was 20.2 µM (active).

On to `CCC(CC)Nc1c([N+](=O)[O-])cc(C)c(C)c1[N+](=O)[O-]`, for which the AC50 is 6.35 µM (active).

Take `CSc1nc(NC(C)C)nc(NC(C)C)n1`: the AC50 was 1.96 µM (active).

As to `CN(C)C(=O)Nc1cccc(C(F)(F)F)c1`, the AC50 is 16 µM (active).

In the case of `CCOP(=S)(OCC)SCCSCC`, the AC50 is 22.2 µM (active).

For `COP(=O)(OC)OC(Br)C(Cl)(Cl)Br` (stereo not given), the outcome was inactive.

Take `N#CSCSC#N`: the AC50 was 90.8 µM (active).

`CCOP(=S)(Oc1cnc(C(C)(C)C)nc1)OC(C)C` (stereo not given): the AC50 was 11.5 µM (active).

In the case of `Nc1nc(N)nc(NC2CC2)n1`, the compound was classed as inactive.

As for `CCCCOC(=O)[C@@H](C)Oc1ccc(Oc2ccc(C#N)cc2F)cc1`, the call was inactive.

With `CCNc1nc(Cl)nc(NC(C)(C)C#N)n1`, the AC50 is 12.4 µM (active).

For the compound `CSC1=N[C@@](C)(c2ccccc2)C(=O)N1Nc1ccccc1`, the AC50 is 38.1 µM (active).

Consider `Nc1c(Cl)cc([N+](=O)[O-])cc1Cl`, for which the AC50 was 85 µM (active).

For the compound `CC1(C(=O)Nc2ccc(O)c(Cl)c2Cl)CCCCC1`, the compound was classed as inactive.

`C[N+]1(C)CCCCC1`: the compound was called inactive.

For `CCCOc1nn(C(=O)NS(=O)(=O)c2ccccc2C(=O)OC)c(=O)n1C`, the compound was classed as inactive.

On to `CNc1cnn(-c2cccc(C(F)(F)F)c2)c(=O)c1Cl`, for which the AC50 is 21.6 µM (active).

Turning to `CCCSP(=O)(OCC)SCCC`, the result was inactive.

Take `CCC(=O)Nc1ccc(Cl)c(Cl)c1`: the AC50 was 32.7 µM (active).

`CC(=NC#N)N(C)Cc1ccc(Cl)nc1`: the compound was classed as inactive.

Consider `CCCCOC(=O)c1ccccc1C(=O)O`, for which the compound was called inactive.

Regarding `CC(COc1ccc(Oc2ccccc2)cc1)Oc1ccccn1` (stereo not given), the result was inactive.

On to `O=[N+]([O-])c1cc(C(F)(F)F)c(Cl)c([N+](=O)[O-])c1Nc1ncc(C(F)(F)F)cc1Cl`, for which the AC50 is 26 µM (active).

Take `CN(C)[C@@H]1C(=O)C(C(N)=O)=C(O)[C@@]2(O)C(=O)C3=C(O)c4c(O)cccc4[C@@](C)(O)[C@H]3[C@H](O)[C@@H]12`: the call was inactive.

As for `C[Si](Cn1cncn1)(c1ccc(F)cc1)c1ccc(F)cc1`, the AC50 was 80.1 µM (active).

For `O=C(O)c1cc(Oc2ccc(C(F)(F)F)cc2Cl)ccc1[N+](=O)[O-]`, the compound was called inactive.

Take `COc1ccc(C(=CC(=O)N2CCOCC2)c2ccc(Cl)cc2)cc1OC`: the AC50 was 10.4 µM (active).

Take `C#CCC1=C(C)C(OC(=O)C2C(C=C(C)C)C2(C)C)CC1=O` (stereo not given): the call was inactive.

With `CN(C)NC(=O)CCC(=O)O`, the result was inactive.

For `CCOP(=S)(OCC)Oc1ccc([N+](=O)[O-])cc1`, the AC50 was 9.2 µM (active).

Regarding `C=C(C)[C@H]1Cc2c(ccc3c2O[C@@H]2COc4cc(OC)c(OC)cc4[C@@H]2C3=O)O1`, the AC50 was 2.75 µM (active).

On to `COP(=O)(OC)SCn1c(=O)oc2cc(Cl)cnc21`, for which the AC50 is 50 µM (active).
